We go through 16 compounds from PubChem BioAssay (NCATS).

SMILES strings stand for the structures. Results filed as inconclusive are left out. Where a call stands in place of a potency, no number is given. Activity calls are given as the source filed them. Calls follow the shape of the dose curve; as a rule, active = well fitted cell-killing curve with a large enough effect; inconclusive = small, poorly fitted or top-dose-only effect; inactive = no such curve, though single readings can be large or run the other way.
Potency is read from the fitted curve at half-maximal effect.

This assay in a line: qHTS of pediatric cancer cell lines to identify multiple opportunities for drug repurposing: Primary screen for Rh41 cells (AID 1347108). Also: nearly all actives have a fitted effect of over 70% in size. As to conditions: Rh41 rhabdomyosarcoma viability, CellTiter-Glo luminescence, 48 h; series mostly up to 46 µM. In outline: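 Cells seeded at 500-1,000 cells/well in growth media, rested 5 hours at 37 degrees C, 5% CO2, then dosed; MIPE compounds at 11-point (from 0.78 nM) and NPC at 8-point (from 0.59 nM) final concentrations. Viability by CellTiter-Glo luminescence after 48 hours.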
(qHTS replaces the single test concentration by a dilution series.)
Regarding `CN1CCN(C(=O)O[C@H]2c3nccnc3C(=O)N2c2ccc(Cl)cn2)CC1`, the Potency result was “inactive”.
For the compound `CC(C)=CC1C(C(=O)OCc2cccc(Oc3ccccc3)c2)C1(C)C` (stereo unspecified), the Potency result is “inactive”.
On to `NCCc1cc(O)c(O)cc1O`, for which the Potency result is “inactive”.
Take `CCN(CC)C(=O)N[C@@H]1C=C2c3cccc4[nH]cc(c34)C[C@@H]2N(C)C1`: the Potency result is “inactive”.
The value for `C=C1CC[C@@]2(O)[C@H]3Cc4ccc(O)c5c4[C@@]2(CCN3CC2CC2)[C@H]1O5` was “inactive”; that for `Nc1ccncc1` was “inactive”.
The value for `CCCN1CCC[C@@H]2Cc3[nH]ncc3C[C@H]21` was “inactive”; that for `CC(=O)[C@H]1CC[C@H]2[C@@H]3CC[C@H]4C[C@](C)(O)CC[C@]4(C)[C@H]3CC[C@]12C` was “inactive”.
For `CC[C@@H](CO)NC(=O)[C@@H]1C=C2c3cccc4[nH]cc(c34)C[C@H]2N(C)C1`, the Potency entry was “inactive”.
On to `NP(N)(=O)NC(=O)c1ccc(F)cc1`, for which the Potency entry is “inactive”.
As for `Cc1cccc(C)c1NC(=O)CN1CCCC1=O`, the entry is “inactive”; as for `N[C@@H]1C[C@H]1c1ccccc1`, “inactive”.
Take `CC[N+](CC)(CC)CC`: the Potency entry is “inactive”.
For the compound `Fc1ccc(C(OCCN2CCN(CCCc3ccccc3)CC2)c2ccc(F)cc2)cc1`, the Potency was 20.9 µM (active).
The value for `C#CCOC(C(=O)OCCN(C)C)(c1ccccc1)c1ccccc1` was “inactive”; that for `CN(C)CCc1ccc(O)cc1` was “inactive”.
